Source: PubChem BioAssay (National Center for Advancing Translational Sciences (NCATS))
This excerpt belongs to a sample that is enriched for hits.
NS1 function inh: influenza NS1 inhibition; Potency, µM (titrated, usually from 46.1 µM); hit rate 0.4% among 270,000; also: actives are rising curves; nearly all actives have a fitted effect of over 50% in size
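In this qHTS, NS1 from influenza A is expressed in budding yeast, where it slows growth. Cells are switched from glucose to 2% galactose medium (pH 6.0, -URA), treated with compound, and growth recovery is read at OD600.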
Shiga toxin inh: blocks Shiga toxin action in Vero cells. Vero cells, Shiga toxin protein synthesis inhibition reporter. inhibition, % at 38.7 µM. hit rate 9.2% among 290,000. AID 2315; in the data active = inhibition mostly above about 28%, no sharp cut-off; inactive = mostly below about 43%
AmpC no deterg: blocks E. coli AmpC beta-lactamase in detergent-free assay; P00811; AmpC nitrocefin hydrolysis, absorbance 480 nm, 0.0001% Triton; Potency, µM (titrated, usually from 57.1 µM), usual class: inhibitors; hit rate 0.52% among 330,000; AID 485341; active = well fitted curve in the direction sought with a large enough effect; inconclusive = small, poorly fitted or top-dose-only effect, or another doubt; inactive = no such curve, though single readings can be large; an effect the other way counts as inactive or inconclusive; also: nearly all actives have a fitted effect of over 20% in size
Target sequence (P00811 whole entry, looked up): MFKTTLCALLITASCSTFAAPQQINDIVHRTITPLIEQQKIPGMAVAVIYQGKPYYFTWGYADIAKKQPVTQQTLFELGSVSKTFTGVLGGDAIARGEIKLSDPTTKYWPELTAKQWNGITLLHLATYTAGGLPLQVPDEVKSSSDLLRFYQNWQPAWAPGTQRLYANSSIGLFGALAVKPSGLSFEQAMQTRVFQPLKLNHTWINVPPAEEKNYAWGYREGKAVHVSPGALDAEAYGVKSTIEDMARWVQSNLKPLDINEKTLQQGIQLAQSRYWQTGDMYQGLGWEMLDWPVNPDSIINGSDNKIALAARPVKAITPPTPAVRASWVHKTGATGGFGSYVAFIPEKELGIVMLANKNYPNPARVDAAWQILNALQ
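20 mM phosphate pH 7.0 + 0.01% (detergent screen) or 0.0001% Triton X-100; 5.3 nM AmpC reagent; cpd preinc 15 min RT; nitrocefin (800 uM stock) to start; A480 q20 s × 4 min; Activity was normalised to no-enzyme and no-compound control wells.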
CHX counter: affects cycloheximide protein synthesis inhibition readout, counter-screen; max response, %; cell reporter, cycloheximide protein synthesis inhibition counterscreen; AID 2314; hit rate 12% among 300,000; in the data active = max response mostly above about 13%, no sharp cut-off; inactive = mostly below about 14%; also: read at 38.3 µM for the half of the compounds with a filed dose
AmpC inh detg: blocks E. coli AmpC beta-lactamase in detergent assay. P00811. AmpC hydrolysis of nitrocefin, absorbance 480 nm, 0.01% Triton. Potency, µM (highest dose often 114 µM), hits mostly inhibitors. hit rate 0.041% among 370,000. AID 485294; active = well fitted curve in the direction sought with a large enough effect; inconclusive = small, poorly fitted or top-dose-only effect, or another doubt; inactive = no such curve, though single readings can be large; an effect the other way counts as inactive or inconclusive; also: nearly all actives have a fitted effect of over 25% in size
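AmpC (5.3 nM in the dispensed reagent) in 20 mM phosphate pH 7.0 with 0.01% (detergent screen) or 0.0001% Triton X-100 was preincubated with compounds for 15 min at room temperature. Nitrocefin was then added from an 800 uM solution, and hydrolysis was followed at 480 nm.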
NS1 inh valid: influenza NS1 function inhibition validation; shares compounds with NS1 function inh; influenza NS1 function cell assay, 15-point titration; activity change, negative = inhibition, % at 32.9 µM; 1,400 tested, under 10 active
Flu PR8 replic: reduces influenza A/PR/8/34 replication in MDCK cells | hit rate 30% among 95 | shares compounds with NS1 function inh | MDCK infected influenza A/PR/8/34, virus titer TCID50; hits give low values | virus titer (log TCID50), log10 TCID50 at 5 µM; call rule not given here
Of the large screens only hits and unclear results are named; the others gave an inactive call (follow-up assays come after a bar, where shown). Unless noted, calls follow the shape of the full dose curve.

Cc1cc(OCC(=O)N[C@@H](CSCc2ccccc2)C(=O)O)c2c(C)c(C)c(=O)oc2c1	NS1 function inh 13µM | NS1 inh valid inconclusive
COC(=O)c1ccc(-n2c(CCC(=O)O)ccc2-c2ccccc2)cc1	none
CCOC(=O)c1ccc(N2C(=O)c3n[nH]c(C)c3C2c2ccc(OC)cc2OC)cc1 (stereo unspecified)	NS1 function inh 5µM | NS1 inh valid inactive
Cc1noc(Cn2c(=O)c3ccccc3n(CC(=O)Nc3cc(Cl)ccc3C)c2=O)n1	none (no result: NS1 function inh, Shiga toxin inh, AmpC no deterg, CHX counter)
C/C(=N\NC(=O)C1CCCC1)c1ccc(Cl)cc1	NS1 function inh inconclusive, Shiga toxin inh 52, CHX counter 41 | NS1 inh valid inactive
COc1ccc(-c2noc(CCC(=O)O)n2)cc1	NS1 function inh 3.5µM, AmpC inh detg inconclusive | NS1 inh valid inactive
CCN(CC)C(=O)CSc1nnc(-c2ccccc2)n1N	NS1 function inh 6.3µM | NS1 inh valid inactive
COc1ccccc1C(=O)N(Cc1sccc1C)C1CCS(=O)(=O)C1 (stereo unspecified)	NS1 function inh 3.2µM | NS1 inh valid inactive
O=C(CSc1ccc(F)cc1)Nc1ccc2c(c1)C(=O)NC2=O	NS1 function inh 1.6µM | NS1 inh valid inactive
Cc1cc(C(=O)COC(=O)c2ccc[nH]c2=O)c(C)n1C	none
Cc1cc(O)ccc1Nc1nc(-c2sc(N)nc2C)cs1	NS1 function inh 11µM | NS1 inh valid inactive
Cc1ccc(-c2csc(N3CCC(NS(=O)(=O)c4ccc5c(c4)OCCO5)CC3)n2)cc1	NS1 function inh inconclusive | NS1 inh valid inactive | Flu PR8 replic inactive
Cc1ccc(-c2ccc(CCC(=O)O)n2CC(=O)O)cc1	NS1 function inh 11µM | NS1 inh valid inactive
O=C(Nc1ccc(NC(=S)NC(=O)c2ccco2)cc1)c1ccccc1	AmpC inh detg inconclusive
CSc1nncn1/N=C/c1ccc([N+](=O)[O-])cc1	none
CSc1ncc(C(=O)Nc2ccccc2)cn1	AmpC inh detg inconclusive
C[C@@H](C(=O)Nc1ccc2ccccc2c1)[C@H]1C[C@]1(C)[C@H](NS(=O)(=O)c1ccccc1)c1ccccc1	NS1 function inh 11µM, AmpC inh detg inconclusive | NS1 inh valid inactive
CCOC(=O)c1cc2c(nc1N)CCCC2	none
Cc1ccc2c(c1)C(c1ccccc1)N(C(=O)c1ccc3c(c1)OCO3)CC(=O)N2 (stereo unspecified)	none
Cc1ccc2c(=O)cc(C(=O)Nc3ccc(S(=O)(=O)N(C)c4ccccc4)cc3)oc2c1C	none (no result: NS1 function inh, Shiga toxin inh, AmpC no deterg, CHX counter)
COc1cccc(Nc2nc3cc(C)ccc3nc2NS(=O)(=O)c2ccc(Cl)cc2)c1	none (no result: NS1 function inh, Shiga toxin inh, AmpC no deterg, CHX counter)
COC(=O)c1ccc(NC(=S)NC(=O)c2c(Cl)cnn2C)cc1	AmpC no deterg inconclusive
CC(C)CN(CC(C)C)S(=O)(=O)N1CCC(C(=O)NCCc2ccc(Cl)cc2)CC1	none
COCCCNCCCOc1ccc(C)cc1Br	none
CCCCC/C=C\C/C=C\C/C=C\C/C=C\CCCC(=O)NCC(=O)O	NS1 function inh 18µM (no result: Shiga toxin inh, AmpC no deterg, CHX counter, AmpC inh detg) | NS1 inh valid inactive
CC1=Nc2nc(N3CCCCC3)c(C#N)c3c4c(nc(c23)N1)N(c1ccc(C(C)C)cc1)C(=O)C4	NS1 function inh 11µM | NS1 inh valid inactive
CN(C)S(=O)(=O)c1ccc(NC(=O)c2cc(F)c(F)cc2Cl)cc1	none
COc1ccc(-c2ccc(N(C)C)cc2)cc1C1C2C=CCCC2(C)C(=O)N1Cc1ccccc1 (stereo unspecified)	none (no result: NS1 function inh, AmpC no deterg, AmpC inh detg)
Cc1cccc(S(=O)(=O)Nc2ccc(-c3ccc4nncn4n3)cc2)c1	none (no result: NS1 function inh, Shiga toxin inh, CHX counter)
CCCOc1ccc(C(=O)N2CCN(c3ccc(N)cc3Cl)CC2)cc1	NS1 function inh 11µM | NS1 inh valid inactive
COC(=O)/C=C/c1cccc(N(Cc2ccc(-c3ccc(N(C)C)cc3)cc2)C(=O)C2CCCCC2)c1	none (no result: NS1 function inh, AmpC no deterg, AmpC inh detg)
O=[N+]([O-])c1ccc(S(=O)(=O)N/N=C/c2ccco2)cc1	none (no result: NS1 function inh)
CCN(CC)c1ccc(NC(=O)c2ccc3c(c2)c(C)c(C)n3C)cc1	none (no result: NS1 function inh)
Cc1ccc(-c2nc(CS(=O)CC(=O)NCCN3CCCC3)c(C)o2)cc1 (stereo unspecified)	NS1 function inh inconclusive, AmpC inh detg inconclusive
O=C(/C=N/O)NCCCN1CCOCC1	NS1 function inh inconclusive | NS1 inh valid inactive
CN(C)N1C(N)=C(C#N)C(c2cccc3ccccc23)C2=C1CC(c1ccccc1)CC2=O (stereo unspecified)	NS1 function inh 22µM | NS1 inh valid inactive
CN(CC(=O)Nc1cccc2ccccc12)C(=O)c1cccc(S(=O)(=O)N(C)C)c1	NS1 function inh inconclusive | NS1 inh valid inactive
Cc1nc2cc(C(=O)N3c4ccccc4CC3C)ccc2s1 (stereo unspecified)	none
CC(=O)Nc1nc(C)c(-c2csc(Nc3ccc(O)cc3)n2)s1	NS1 function inh 3.2µM, AmpC no deterg inconclusive, CHX counter 15 | NS1 inh valid inactive
Cc1cc(C)cc(NC(=O)CSc2nnc(-c3ccccc3C)o2)c1	NS1 function inh inconclusive, CHX counter 36 | NS1 inh valid inactive
COc1cccc(CC(=O)N2CCC(n3nccc3NC(=O)C3CC3)CC2)c1	none
O=S(=O)(c1ccc2c(c1)OCCO2)C1CCN(S(=O)(=O)c2c(F)cccc2F)CC1	none (no result: NS1 function inh, AmpC no deterg, AmpC inh detg)
c1ccc(CNCc2ccco2)cc1	none
CCOC(=O)CSc1ncc(OC)c(=O)[nH]1	AmpC no deterg inconclusive
Cc1nnc(-c2cccc(Br)c2)c2cn(-c3cccc(Br)c3)nc12	NS1 function inh 8.9µM | NS1 inh valid inactive
O=C(O)c1cccc(Cn2c(Cl)c(/C=N/NC(=O)c3ccccc3Cl)sc2=O)c1	NS1 function inh 0.79µM | NS1 inh valid inactive
O=C(COc1coc(CN2CCCc3ccccc32)cc1=O)Nc1cccc([N+](=O)[O-])c1	none (no result: NS1 function inh, Shiga toxin inh, CHX counter)
Cc1ccc(N2C(=O)CC(N3CCN(c4ccccn4)CC3)C2=O)cc1 (stereo unspecified)	none
CCOC(=O)COc1ccc([N+](=O)[O-])cc1-c1ccnc2cc(-c3ccc(C)cc3)nn12	none (no result: NS1 function inh, Shiga toxin inh, AmpC no deterg, CHX counter)
O=C(N/N=C/c1ccc(O)cc1)c1ccc(NC(=O)c2ccccc2Br)cc1	AmpC inh detg inconclusive
O=C1CCCC2=C1C(c1ccc(Br)cc1)c1c([nH]c(=S)[nH]c1=O)N2 (stereo unspecified)	NS1 function inh 6.3µM | NS1 inh valid inactive
Oc1ccc(/C=N/Nc2ncnc3c2ncn3Cc2ccccc2)cc1O	NS1 function inh 14µM, AmpC inh detg inconclusive | NS1 inh valid inactive
